# Laboratory results: the supplement of paper PMC10849652
# The full data set covers some 7,900 targets. This sample favours those with a hit. About 0.6% of all pairs of compound and target were hits.
# Compound: C1=CC(=C(C=C1Cl)C2=NC3=NC=CN=C3C(=N2)NC4=CC=NC=C4)F
# Experiment: log2 fold change, soluble protein after heating vs DMSO (PISA); higher = thermal stabilisation; K562 cells, 10 uM, 30 min; active = over 0.2 and 3.5 SD of the protein, either way, in both replicates (recomputed)
# Summary of the method: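 For each measurement, 10 μM compound was applied for 30 min to K562 cells at 2×10^6 cells/mL. Aliquots were heated for 3 min across 48°C-58°C, pooled, and extracted in PBS with 0.5% NP-40 at 4°C; the supernatant after 21,000xg for 90 min was soluble protein. This was quantified by TMTpro 16plex LC-MS/MS with channel sums equalised, and thermal stability was reported relative to control samples from duplicates, on a log2 fold-change scale.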
# Sequence of UniProt P28070 (P28070 whole entry, looked up): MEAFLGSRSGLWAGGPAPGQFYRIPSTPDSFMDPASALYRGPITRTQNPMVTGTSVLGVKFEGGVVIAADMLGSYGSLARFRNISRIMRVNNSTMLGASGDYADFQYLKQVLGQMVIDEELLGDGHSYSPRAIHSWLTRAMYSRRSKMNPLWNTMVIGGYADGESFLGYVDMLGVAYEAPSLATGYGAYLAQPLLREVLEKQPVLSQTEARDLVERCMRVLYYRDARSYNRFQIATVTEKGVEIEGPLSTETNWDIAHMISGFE
# Sequence of UniProt Q16401 (Q16401 whole entry, looked up): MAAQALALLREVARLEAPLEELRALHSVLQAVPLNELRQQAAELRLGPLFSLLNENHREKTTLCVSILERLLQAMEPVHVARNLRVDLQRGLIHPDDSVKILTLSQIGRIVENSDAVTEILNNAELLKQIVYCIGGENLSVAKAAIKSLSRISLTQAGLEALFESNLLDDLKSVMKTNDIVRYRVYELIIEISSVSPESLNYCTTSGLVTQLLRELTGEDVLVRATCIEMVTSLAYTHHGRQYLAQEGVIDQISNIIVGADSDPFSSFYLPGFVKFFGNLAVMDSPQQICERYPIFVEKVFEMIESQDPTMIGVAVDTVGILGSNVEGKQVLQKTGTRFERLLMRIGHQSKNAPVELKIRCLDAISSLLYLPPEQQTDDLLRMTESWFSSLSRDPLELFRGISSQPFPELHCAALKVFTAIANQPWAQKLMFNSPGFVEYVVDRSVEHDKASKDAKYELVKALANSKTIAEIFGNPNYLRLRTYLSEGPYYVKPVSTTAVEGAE
# Sequence of UniProt O75400 (O75400 whole entry, looked up): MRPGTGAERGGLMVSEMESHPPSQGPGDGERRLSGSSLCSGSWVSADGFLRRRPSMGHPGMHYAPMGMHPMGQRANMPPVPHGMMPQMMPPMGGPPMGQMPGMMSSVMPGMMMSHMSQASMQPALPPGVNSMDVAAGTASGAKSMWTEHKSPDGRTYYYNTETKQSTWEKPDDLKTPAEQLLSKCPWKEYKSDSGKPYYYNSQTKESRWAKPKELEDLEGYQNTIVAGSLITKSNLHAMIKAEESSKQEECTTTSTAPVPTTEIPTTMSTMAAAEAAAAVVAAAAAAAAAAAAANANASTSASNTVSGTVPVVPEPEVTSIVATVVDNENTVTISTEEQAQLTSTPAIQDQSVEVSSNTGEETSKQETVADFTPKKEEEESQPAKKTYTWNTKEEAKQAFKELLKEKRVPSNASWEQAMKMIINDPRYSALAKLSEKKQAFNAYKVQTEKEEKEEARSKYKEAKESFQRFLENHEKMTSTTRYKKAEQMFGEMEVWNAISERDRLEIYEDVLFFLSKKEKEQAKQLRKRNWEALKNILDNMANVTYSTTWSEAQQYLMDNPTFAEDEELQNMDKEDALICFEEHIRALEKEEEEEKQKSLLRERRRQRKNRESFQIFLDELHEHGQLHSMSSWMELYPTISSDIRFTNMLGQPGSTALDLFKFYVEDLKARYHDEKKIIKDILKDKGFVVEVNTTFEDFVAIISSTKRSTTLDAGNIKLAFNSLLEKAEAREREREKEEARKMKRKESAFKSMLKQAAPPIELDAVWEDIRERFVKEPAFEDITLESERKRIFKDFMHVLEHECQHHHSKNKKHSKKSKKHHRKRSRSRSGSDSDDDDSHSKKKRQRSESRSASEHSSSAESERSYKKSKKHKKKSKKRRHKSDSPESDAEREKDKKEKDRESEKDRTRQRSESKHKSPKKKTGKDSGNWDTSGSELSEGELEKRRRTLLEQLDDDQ
# Sequence of UniProt Q00577 (Q00577 whole entry, looked up): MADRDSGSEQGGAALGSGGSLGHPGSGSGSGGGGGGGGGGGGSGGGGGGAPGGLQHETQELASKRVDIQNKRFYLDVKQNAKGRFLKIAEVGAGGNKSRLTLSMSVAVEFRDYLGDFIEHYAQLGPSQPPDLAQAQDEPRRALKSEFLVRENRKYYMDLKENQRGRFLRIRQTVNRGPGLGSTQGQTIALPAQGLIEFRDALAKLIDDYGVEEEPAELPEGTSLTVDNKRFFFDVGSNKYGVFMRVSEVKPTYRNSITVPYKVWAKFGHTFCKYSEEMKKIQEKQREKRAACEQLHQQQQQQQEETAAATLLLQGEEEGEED
# Sequence of UniProt Q86YH6 (Q86YH6 whole entry, looked up): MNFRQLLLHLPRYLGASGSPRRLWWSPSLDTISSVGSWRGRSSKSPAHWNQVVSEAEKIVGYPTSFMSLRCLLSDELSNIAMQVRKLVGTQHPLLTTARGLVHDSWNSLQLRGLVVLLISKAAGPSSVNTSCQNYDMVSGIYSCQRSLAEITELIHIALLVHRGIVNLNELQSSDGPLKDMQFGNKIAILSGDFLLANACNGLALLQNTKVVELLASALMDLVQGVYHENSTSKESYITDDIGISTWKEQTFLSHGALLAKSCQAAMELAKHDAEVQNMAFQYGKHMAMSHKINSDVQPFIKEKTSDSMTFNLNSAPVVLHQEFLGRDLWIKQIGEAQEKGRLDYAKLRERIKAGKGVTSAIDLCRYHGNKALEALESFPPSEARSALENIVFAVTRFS
# Sequence of UniProt Q9UHX1 (Q9UHX1 whole entry, looked up): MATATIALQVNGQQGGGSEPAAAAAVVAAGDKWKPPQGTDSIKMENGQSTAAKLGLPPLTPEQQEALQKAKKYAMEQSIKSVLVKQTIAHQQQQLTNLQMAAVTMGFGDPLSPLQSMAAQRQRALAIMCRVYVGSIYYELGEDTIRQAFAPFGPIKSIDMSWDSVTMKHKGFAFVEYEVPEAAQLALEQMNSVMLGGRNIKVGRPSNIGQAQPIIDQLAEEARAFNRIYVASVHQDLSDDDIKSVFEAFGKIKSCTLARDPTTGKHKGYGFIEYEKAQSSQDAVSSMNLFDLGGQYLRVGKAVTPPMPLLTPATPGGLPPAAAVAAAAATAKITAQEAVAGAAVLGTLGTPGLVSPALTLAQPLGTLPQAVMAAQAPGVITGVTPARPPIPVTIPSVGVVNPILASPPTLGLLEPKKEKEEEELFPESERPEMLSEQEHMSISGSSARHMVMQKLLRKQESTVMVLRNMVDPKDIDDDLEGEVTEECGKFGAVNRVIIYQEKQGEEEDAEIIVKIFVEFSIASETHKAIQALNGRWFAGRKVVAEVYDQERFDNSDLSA
# Sequence of UniProt P28340 (P28340 whole entry, looked up): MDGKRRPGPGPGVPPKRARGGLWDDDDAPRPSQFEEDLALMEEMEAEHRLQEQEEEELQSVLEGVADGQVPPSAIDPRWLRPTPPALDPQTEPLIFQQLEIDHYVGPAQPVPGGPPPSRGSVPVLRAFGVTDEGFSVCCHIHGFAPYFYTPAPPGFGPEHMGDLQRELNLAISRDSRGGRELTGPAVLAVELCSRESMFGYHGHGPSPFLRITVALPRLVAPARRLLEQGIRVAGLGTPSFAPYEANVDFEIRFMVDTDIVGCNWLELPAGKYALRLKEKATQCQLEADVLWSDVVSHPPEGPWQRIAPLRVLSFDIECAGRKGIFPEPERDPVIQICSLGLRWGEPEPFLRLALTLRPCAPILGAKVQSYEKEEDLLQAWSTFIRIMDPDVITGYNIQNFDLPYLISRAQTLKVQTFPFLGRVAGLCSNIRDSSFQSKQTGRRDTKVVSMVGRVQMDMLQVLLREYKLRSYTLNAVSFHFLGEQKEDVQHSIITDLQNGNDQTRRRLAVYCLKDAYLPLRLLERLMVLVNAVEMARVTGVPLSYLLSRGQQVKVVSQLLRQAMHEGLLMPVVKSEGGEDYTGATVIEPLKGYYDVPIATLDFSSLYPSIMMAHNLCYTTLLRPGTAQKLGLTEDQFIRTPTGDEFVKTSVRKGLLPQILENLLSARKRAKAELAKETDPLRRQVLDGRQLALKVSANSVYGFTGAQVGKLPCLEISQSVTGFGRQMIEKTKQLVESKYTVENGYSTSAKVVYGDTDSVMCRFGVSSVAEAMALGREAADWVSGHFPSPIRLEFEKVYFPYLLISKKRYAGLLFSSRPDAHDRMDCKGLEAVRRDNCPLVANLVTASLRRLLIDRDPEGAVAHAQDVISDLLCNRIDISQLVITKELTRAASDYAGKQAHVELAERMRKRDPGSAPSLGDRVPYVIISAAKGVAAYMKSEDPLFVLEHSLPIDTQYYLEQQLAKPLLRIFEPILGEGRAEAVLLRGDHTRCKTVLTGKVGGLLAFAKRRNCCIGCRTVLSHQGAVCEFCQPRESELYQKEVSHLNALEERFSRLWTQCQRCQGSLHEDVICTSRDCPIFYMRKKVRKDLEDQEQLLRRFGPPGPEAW
# Sequence of UniProt Q13362 (Q13362 whole entry, looked up): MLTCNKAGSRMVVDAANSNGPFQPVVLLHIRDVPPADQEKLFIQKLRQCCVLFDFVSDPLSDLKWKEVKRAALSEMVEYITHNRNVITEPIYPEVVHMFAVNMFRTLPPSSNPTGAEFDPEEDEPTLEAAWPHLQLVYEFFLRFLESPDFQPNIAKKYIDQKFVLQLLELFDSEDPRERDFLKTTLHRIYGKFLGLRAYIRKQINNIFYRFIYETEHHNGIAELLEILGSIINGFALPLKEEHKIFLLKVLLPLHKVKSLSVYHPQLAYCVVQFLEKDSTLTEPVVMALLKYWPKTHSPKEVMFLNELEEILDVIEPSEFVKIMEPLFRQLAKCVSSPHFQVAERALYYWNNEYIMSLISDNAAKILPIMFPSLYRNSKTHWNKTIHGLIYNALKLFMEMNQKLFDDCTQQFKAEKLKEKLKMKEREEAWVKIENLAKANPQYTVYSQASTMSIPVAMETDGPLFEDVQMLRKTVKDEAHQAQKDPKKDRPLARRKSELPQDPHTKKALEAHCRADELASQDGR
# Sequence of UniProt Q96A00 (Q96A00 whole entry, looked up): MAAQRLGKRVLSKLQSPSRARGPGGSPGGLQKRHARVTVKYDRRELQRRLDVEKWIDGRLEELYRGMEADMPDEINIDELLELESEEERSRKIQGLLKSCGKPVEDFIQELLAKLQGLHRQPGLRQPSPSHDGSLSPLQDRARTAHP
# Sequence of UniProt Q7RTV0 (Q7RTV0 whole entry, looked up): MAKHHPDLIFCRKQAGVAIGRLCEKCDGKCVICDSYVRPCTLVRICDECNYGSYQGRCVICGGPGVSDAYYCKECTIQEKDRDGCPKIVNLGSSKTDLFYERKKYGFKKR
row,Target,log2 fold change
1,PHF5A (UniProt Q7RTV0),0.03 (inactive)
2,PRKAR2A (UniProt P13861),-0.024 (inactive)
3,PRUNE1 (UniProt Q86TP1),0.062 (inactive)
4,POMP (UniProt Q9Y244),0.373 (active)
5,PPT2 isoform 3 (UniProt Q9UMR5),0.033 (inactive)
6,PIP4P1 isoform 2 (UniProt Q86T03),0.052 (inactive)
7,POLD1 (UniProt P28340),-0.009 (inactive)
8,PGGT1B (UniProt P53609),0.114 (inactive)
9,PPP1R14A (UniProt Q96A00),0.004 (inactive)
10,PRMT3 (UniProt O60678),0.03 (inactive)
11,PEX11B (UniProt O96011),0.162 (inactive)
12,PCYT1A (UniProt P49585),-0.03 (inactive)
13,PISD (UniProt Q9UG56),0.026 (inactive)
14,PSMD5 (UniProt Q16401),0.063 (inactive)
15,PRPF40A (UniProt O75400),-0.087 (inactive)
16,PDIK1L (UniProt Q8N165),-0.031 (inactive)
17,PMPCA (UniProt Q10713),0.064 (inactive)
18,PDCD2L (UniProt Q9BRP1),0.128 (inactive)

row,Target,log2 fold change
1,PSMC6 (UniProt P62333),-0.006 (inactive)
2,PRKAB1 (UniProt Q9Y478),0.052 (inactive)
3,PDSS2 (UniProt Q86YH6),-0.04 (inactive)
4,POLA1 (UniProt P09884),0.042 (inactive)
5,PGM3 isoform 4 (UniProt O95394),0.045 (inactive)
6,PSMD3 (UniProt O43242),-0.072 (inactive)
7,PARL (UniProt Q9H300),0.011 (inactive)
8,PEX13 (UniProt Q92968),0.026 (inactive)
9,PURA (UniProt Q00577),-0.319 (inactive)
10,PSMB4 (UniProt P28070),-0.003 (inactive)
11,PIK3CB (UniProt P42338),0.002 (inactive)
12,PPP2R5C isoform 4 (UniProt Q13362),0.218 (inactive)
13,PUF60 (UniProt Q9UHX1),-0.005 (inactive)
14,PRKACA (UniProt P17612),-0.054 (inactive)
15,PRPSAP2 (UniProt O60256),-0.017 (inactive)
16,PHKA2 (UniProt P46019),0.041 (inactive)
17,PTPN12 (UniProt Q05209),-0.011 (inactive)
18,RAB11FIP1 (UniProt Q6WKZ4),0.078 (inactive)
